Here are results for 32 compounds from ChEMBL document CHEMBL3433997, “St. Jude Leishmania screening dataset” (2016).

Common to all, as to type: functional
Assay [1] has as its target Solute carrier family 2, facilitated glucose transporter member 1 (Homo sapiens) (UniProt P11166). The assay is described as follows: ST_JUDE_LEISH: Cytotoxicity at 2uM final concentration against transgenic Leishmania Mexicana promastigotes LmGLUT1 that are glucose transport deficient and complemented with the human glucose transporter GLUT1. Activity is measured by DNA content using SYBR green in vitro.

Assay [2] has as its target Hexose transporter 1 (Plasmodium falciparum) (UniProt O97467). The assay is described as follows: ST_JUDE_LEISH: Cytotoxicity at 2uM final concentration against transgenic Leishmania Mexicana promastigotes LmPfHT that are glucose transport deficient and complemented with the Plasmodium falciparum hexose transporter. Activity is measured by DNA content using SYBR green in vitro.

Assay [3] addresses Glucose transporter (Leishmania mexicana) (UniProt O61059). The assay is described as follows: ST_JUDE_LEISH: Cytotoxicity at 2uM final concentration against transgenic Leishmania Mexicana promastigotes LmGT2 that are glucose transport deficient and complemented with the L. Mexicana glucose transporter 2. Activity is measured by DNA content using SYBR green in vitro.

Usually inhibition stands for the drop in the measured response relative to a control, in per cent.

Sequence of Solute carrier family 2, facilitated glucose transporter member 1 (Homo sapiens) (P11166 whole entry): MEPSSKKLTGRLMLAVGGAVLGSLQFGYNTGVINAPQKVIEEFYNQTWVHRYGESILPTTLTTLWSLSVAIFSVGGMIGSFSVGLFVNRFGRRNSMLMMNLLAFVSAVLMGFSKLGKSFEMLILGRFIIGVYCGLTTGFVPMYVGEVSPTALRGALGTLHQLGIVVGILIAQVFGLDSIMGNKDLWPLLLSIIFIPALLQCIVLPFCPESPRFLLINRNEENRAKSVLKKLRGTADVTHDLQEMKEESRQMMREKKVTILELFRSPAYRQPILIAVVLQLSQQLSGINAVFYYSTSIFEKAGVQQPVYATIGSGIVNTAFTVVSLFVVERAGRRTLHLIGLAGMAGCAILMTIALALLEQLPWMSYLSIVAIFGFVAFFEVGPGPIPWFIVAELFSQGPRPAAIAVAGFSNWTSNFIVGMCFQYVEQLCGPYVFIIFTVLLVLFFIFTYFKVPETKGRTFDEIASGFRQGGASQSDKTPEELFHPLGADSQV

Turning to `Nc1ncc(OC2CCCCC2)c(N)n1`, the inhibition in assay [1] is -1.08%; in assay [2], 0.87%; in assay [3] it was -1.09%.
In the same order, the values of `Nc1nc(N)c2c(ccc3[nH]c(-c4ccccc4Cl)nc32)n1` are 77.1%, 69.7% and 61.8%.
In the same order, the values of `COc1ccc(NS(=O)(=O)c2ccc(Oc3nc(C)nc4sc5c(c34)CCCC5)cc2)cc1` are 3.13%, 3.7% and 2.29%.
As to `CCOC(=O)C(C(C)=O)C(c1ccccc1)C(C(C)=O)C(=O)OCC` (stereo unspecified), the inhibition in assay [1] was 3.08%; in assay [2], 4.69%; in assay [3], 0.94%.
In the same order, the values of `COc1ccc(CNCc2ccc(F)cc2)cc1-c1ccc(S(=O)(=O)NCCN2CCCC2)c(C)c1` are 2.82%, 3.53% and -2.85%.
In the same order, the values of `O=C(Nc1ccc(C(F)(F)F)cc1)NC1CCN(CCCCCNC(=O)C2CC2c2ccc(Cl)c(Cl)c2)CC1` (stereo unspecified) are -1.45%, -1.93% and -1.98%.
Consider `CCCOC(=O)c1ccc(OCCCON2C(=N)N=C(N)NC2(C)C)cc1`, for which the inhibition is 2.28% in assay [1], -0.38% in assay [2] and 5.01% in assay [3].
Turning to `CCCNC(=O)Nc1cc2cc(-c3ccc(CN4CCCC4)cc3)ccc2n2c(C)nnc12`, the inhibition was 4.57% in assay [1], 3.01% in assay [2] and -1.87% in assay [3].
In the same order, the values of `N#Cc1ccc2c(c1)CCN(CCC1CCC(NC(=O)/C=C/c3ccc4[nH]ccc4c3)CC1)CC2` (stereo unspecified) are 1.65%, 0.57% and 0.13%.
In the same order, the values of `N#Cc1ccc(N/C(=N\c2ccc(-c3ccccc3)cc2)NCCc2c[nH]c3ccccc23)c(O)c1` are 9.42%, 8.49% and 8.99%.
In the same order, the values of `Cc1cc(Cl)ccc1OC(C)C(=O)N1CCc2ccccc21` (stereo unspecified) are -3.17%, 0.81% and -0.66%.
`COC(=O)c1cccc(N2CCN(CCCNC(=O)/C(=C/C=C/c3cc4cc(Cl)c(Cl)cc4[nH]3)OC)CC2)c1`: the inhibition in assay [1] is 2.24%; in assay [2], 0.95%; in assay [3], -1.57%.
As to `O=C(Nc1cccc(-c2cccc(-c3nc4ccccc4[nH]3)c2)c1)Nc1ccc(F)c(F)c1F`, the inhibition is 2.74% in assay [1], 4.36% in assay [2] and 3.88% in assay [3].
In the same order, the values of `CCCCCCn1c(Sc2ccc(C#N)c([N+](=O)[O-])c2)nnc1-c1cccc(Cl)c1` are 3.22%, 9.17% and 0.88%.
In the same order, the values of `CCc1ccc(CN2CCC(NC(=O)c3ccc(-c4ccccc4F)s3)CC2)cc1` are 0.37%, 0.03% and -5.91%.
In the same order, the values of `CCC[C@@H]([C@@H](CC1CCCCC1)C(=O)N[C@H](C(=O)Nc1nccc(N)n1)C(C)(C)C)N(O)C=O` are 3.28%, 4.83% and 4.24%.
With `CCN(CCCN1CCCCC1)c1cc(C)nc(Nc2ccc(Br)cc2F)n1`, the inhibition in assay [1] is 0.13%; in assay [2], 2.96%; in assay [3], 1.34%.
Regarding `C=CCN(c1ccc(OC)cc1)S(=O)(=O)c1ccc(Cl)c(C(=O)Nc2cccc(C#N)c2)c1`, the inhibition in assay [1] is -1.28%; in assay [2], 4.89%; in assay [3], 4.17%.
Regarding `O=C(Nc1cccc(-c2ccc(-c3nc4ccccc4[nH]3)cc2)c1)c1cccnc1`, the inhibition in assay [1] was 6.47%; in assay [2], 0.4%; in assay [3], -0.92%.
In the same order, the values of `COc1cccc(-c2cc3c(NCc4ccncc4)nccc3s2)c1` are 3.12%, 3.46% and 0.82%.
With `COc1ccc(-c2ccc(NC(=O)c3cccc(C#N)c3)cc2)cc1CN(C)C`, the inhibition came to 1.28% in assay [1], 0.34% in assay [2] and 0.41% in assay [3].
In the same order, the values of `O=C(Nc1cccc(-c2nn3ccccc3c2-c2ccnc(Nc3cccc(-c4cnco4)c3)n2)c1)C1CCCCC1` are 1.06%, 3.39% and -0.16%.
In the same order, the values of `COc1ccc(NC(=O)[C@H](Cc2ccccc2)Nc2cc(C)nc(NCCN3CCCC3)n2)cc1` are 11.2%, 9.21% and 7.49%.
In the same order, the values of `CCOc1ccc2nc3cc([N+](=O)[O-])ccc3c(N)c2c1` are 6.85%, 7.59% and 2.01%.
Consider `Cc1cccc2nc(-c3ccc(-c4cccc(C(=O)NCCN5CCCC5)c4)s3)[nH]c12`, for which the inhibition is 10.1% in assay [1], 10.7% in assay [2] and 9.13% in assay [3].
In the same order, the values of `CCCCNC(=O)[C@H](CC1CCCCC1)NC(=O)c1ccc(O)c(-c2ccc(Cl)c(Cl)c2)c1` are -0.2%, -1.98% and 0.36%.
In the same order, the values of `O=C(Cc1ccc(NC(=O)c2ccc(O)c(-c3ccc(Cl)c(Cl)c3)c2)cc1)NCCc1ccc(Cl)c(Cl)c1` are 2.01%, 2.38% and -0.6%.
In the same order, the values of `CO[C@H](C)[C@H](NC(=O)[C@H](CC(C)C)[C@H](CCC(F)(F)F)N(O)C=O)C(=O)Nc1nccs1` are 4.95%, 4.95% and 3.68%.
In the case of `CCCCOc1ccc(-n2c(Nc3ccccc3)nc3cc(S(N)(=O)=O)ccc32)cc1`, the inhibition in assay [1] is 11.4%; in assay [2], 8.64%; in assay [3], 7.09%.
In the same order, the values of `Cc1cc(NCCc2ccccc2)nc(NC(=N)Nc2ccccc2Cl)n1` are 9.69%, 7.74% and 7.34%.
For the compound `CC(C)N1CCCN(C(=O)C2CCN(c3ccc(C(=O)N4CCCC4)cn3)CC2)CC1`, the results for the inhibition in assay [1], in assay [2] and in assay [3] were 5.32%, 4.11% and 4.51%, respectively.
In the same order, the values of `O=C(Nc1cccc(C(F)(F)F)c1)c1ccc(S(=O)(=O)NCC2CCN(CC3CCCCC3)CC2)cc1` are 3.47%, 2% and 3.8%.
